Here are results for 16 compounds from PubChem BioAssay (NCI).

The structures appear in SMILES notation. Where “and” joins values, the source holds several entries; their conditions need not be identical. Equal values may be shown once. Compounds without any hit were thinned out: in the full panel of roughly 79,000, 15% have a hit. Unmarked numbers belong to inactive results. Calls of active or inactive are those of the source. No stated cut-off is given here; in the data, active means growth inhibition above about 70%; inactive means the rest.

A short description of this assay: NCI Yeast Anticancer Drug Screen. Data for the mec2-1 strain (AID 157). Conditions: S. cerevisiae mec2-1 strain, at 50.0 µM (retest, dose inferred, filed as 5.0), active compounds read high. A digest of the protocol:
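Mutant yeast (mec2-1) grown with compound; growth inhibition relative to vehicle control reported.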
As for `Oc1c(Cl)cc(Cl)cc1Cc1cc(Cl)cc(Cl)c1O`, the growth inhibition was 99% (active).

Turning to `COc1cc(OC)c(OC)cc1/C=C\c1ccnc2ccccc12`, the growth inhibition is 65%.

Turning to `CC(C)C1=CC23CCC4C(C)(C(=O)O)CCCC4(C)C2CC1C1C(=O)OC(=O)C13` (stereo unspecified), the growth inhibition is 100% (active).

Take `CN(C)c1nc(N)c(C#N)c(C#N)c1C#N`: the growth inhibition is 44%.

For the compound `C/C(=N\NC(=S)N1CCN(c2ccccn2)CC1)c1nccs1`, the growth inhibition is 99% (active).

Take `CCCCCCCCCCCCCCCCCCOCC(COP(=O)([O-])OCC[N+](C)(C)C)OC` (stereo unspecified): the growth inhibition was -28%.

With `COc1ccc2nc(C)cc(NCCCCCCCCCNc3cc(C)nc4ccc(OC)cc34)c2c1`, the growth inhibition was 94% (active).

Regarding `CC1CC[P+](c2ccccc2)(c2ccccc2)c2c1ccc1ccccc21` (stereo unspecified), the growth inhibition was 98% (active).

`CC(C)C1=C(O)C2=C(C(=O)C1=O)C1(C)CCCC(C)(C)C1CC2O` (stereo unspecified): the growth inhibition is 98% (active).

Regarding `CC(=O)[O-].[O-]c1c(Cl)cc(Cl)cc1/C=N/Nc1ccccn1.[Zn+2]`, the growth inhibition is 96% (active).

In the case of `O=C(c1ccccc1)C(c1ccccc1)C(O)c1ccc([N+](=O)[O-])cc1` (stereo unspecified), the growth inhibition was 96% (active) and 99% (active).

For `Clc1nc(Cl)c(Cl)c(Cl)n1`, the growth inhibition is 100% (active).

For `COc1cccc2c1C(=O)c1c(O)c3c(c(O)c1C2=O)C[C@@](O)(C(C)=O)C[C@@H]3OC1CC(N(C)C)C(O)C(C)O1` (stereo partly specified), the growth inhibition is 98% (active).

In the case of `CN1C(c2ccccc2)CC(=NOCc2ccccc2)CC1c1ccccc1` (stereo unspecified), the growth inhibition was 97% (active).

For `Cc1ccc(NCCN(C)C)c2c(=O)c3cc(O)ccc3sc12`, the growth inhibition was 99% (active).

Consider `N#CC1(C2SCCS2=O)C2=C(C(=O)c3ccccc3C2=O)N2CCCC21` (stereo unspecified), for which the growth inhibition was 49%.
